# An excerpt weighted towards active compounds, which were near 8.7% of everything screened.
# AMA1-RON2 inh = inhibitors of Plasmodium falciparum AMA1-RON2 interaction; AlphaScreen AMA1-biotinylated RON2 peptide binding; Potency, µM (doses to about 58.2 µM), for the others: at the top dose activity change, negative = inhibition, actives largely listed as inhibitors; 360,000 tested, 0.2% active; AID 720542;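 further: 0% = vehicle wells and -100% = peptide control; nearly all actives have a fitted effect of over 45% in size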
#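 AMA1 (3D7) with his tag at 25 nM final met compounds first, then biotinylated RON2 peptide at 25 nM; detection used donor plus acceptor beads, 10 µg/mL apiece, read by AlphaScreen after 30 min at room temperature.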
# Vaccinia Venus = vaccinia inhibition (Venus reporter). Vaccinia virus Venus reporter expression, fluorescence. Potency, µM (top dose mostly 36.5 µM), without a hit: at the highest dose activity change, negative = inhibition, actives largely listed as inhibitors. 330,000 tested, 0.46% active; calls by dose curve; tested in A549 cells; further: nearly all actives have a fitted effect of over 30% in size
# VACV mCherry inh = vaccinia inhibition (mCherry reporter) | Potency, µM (top dose mostly 36.5 µM), for inactives: top-dose activity change, negative = inhibition, hits mostly inhibitors | Vaccinia virus mCherry reporter infection, fluorescence | 310,000 tested, 0.63% active | AID 720579; calls by dose curve; tested in A549 cells; further: nearly all actives have a fitted effect of over 35% in size
# Pf growth 96h = inhibits malaria parasite growth, 96 h; P. falciparum luciferase reporter growth, 96 h; Potency, µM (top dose mostly 28.7 µM), without a hit: top-dose activity change, negative = inhibition, actives largely listed as inhibitors; 320,000 tested, 6.9% active; AID 504834
#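 96 h incubation, 37 C, 5% CO2, of luciferase-reporter P. falciparum-infected RBCs (2% hematocrit, 0.05% parasitemia final) with test compounds; endpoint luminescence.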
# Pf growth 48h = P. falciparum growth inhibition at 48 hours (one generation); P. falciparum luciferase growth in erythrocytes, 48 h; Potency, µM (top dose mostly 28.7 µM), without a hit: at the top dose activity change, negative = inhibition, usual class: inhibitors; 310,000 tested, 5.9% active; AID 504832
#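 Cell-based growth assay: transgenic P. falciparum expressing firefly luciferase, cultured in red cells within RPMI 1640 containing 0.5% w/v Albumax, 24 mM bicarbonate and gentamycin. A drop in luciferase activity indicates inhibition.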
# Starred values were filed as active, the others as inactive; i = inactive; ? = inconclusive; . = not tested or not shown; [ ] = remark or other dose. Unless noted, the call rests on the fitted dose curve; in most records, active means well fitted curve in the direction sought with a large enough effect; inconclusive means small, poorly fitted or top-dose-only effect, or another doubt; inactive means no such curve, though single readings can be large; an effect the other way counts as inactive or inconclusive. Unless noted, on the % scale 0 is the no-effect control and ±100 the full control effect; potency means the concentration at half of the fitted maximal effect.
SMILES,AMA1-RON2 inh,Vaccinia Venus,VACV mCherry inh,Pf growth 96h,Pf growth 48h
Cc1ccccc1CNC(=O)c1ccc(Cn2c(SCc3ccccc3)nc3cccnc32)cc1,.,-11%,-26%,.,.
COc1ccc(C2Nc3ccc(NC(C)=O)cc3C(=O)N2Cc2ccccc2)cc1COc1ccc(NC(C)=O)cc1 (configuration not stated),.,-10%,-12%,.,.
CSc1ccc(-c2sc(Nc3cccc4ccccc34)n[n+]2-c2ccccc2)cc1,24%,-25%,?,?,?
C=CCN(CC=C)C(=S)Nc1ccc2nsnc2c1,5%,-4%,?,?,8.3µM*
COc1ccc(CNS(=O)(=O)c2ccc(F)c(C(=O)Nc3ccc(OC)cc3)c2)cc1,-5%,.,.,?,-4%
Cc1cc(C)cc(NC(=O)N2CCN(C(=O)c3nsc4ccccc34)CC2)c1,.,-7%,-6%,.,.
O=C(Nc1cccc(Cl)c1Cl)c1cc(S(=O)(=O)N2CCCc3ccccc32)ccc1F,.,-4%,11%,.,.
CCC1(c2ccc(F)cc2)NC(=O)N(CC(=O)N2CCc3ccccc32)C1=O (configuration not stated),-2%,.,.,10µM*,12µM*
COc1ccc(C(CCNCc2ccc(F)cc2)c2ccc(F)cc2)cc1 (configuration not stated),25%,?,?,?,4.7µM*
O=C([O-])c1cc(-c2ccccc2)cc(-c2ccccc2)[n+]1CCc1ccc(Cl)cc1,8%,?,-23%,.,.
CC1Cc2ccccc2N1C(=O)CSc1nc2ccccc2s1 (configuration not stated),0%,.,.,?,-26%
Cc1ccccc1C(=O)Nc1nc2nc(C)c(C)c(=O)n2[nH]1,.,-11%,-14%,.,.
CCN1C(=O)c2cccc3c(S(=O)(=O)N(C(=O)c4cccnc4)c4ccc(OC)cc4)ccc1c23,73%,?,-26%,?,?
Clc1cccc(OCCN2CCN(CCOc3cccc(Cl)c3)CC2)c1,18µM*,-22%,-9%,?,3%
CC1CN(CCS(=O)(=O)c2cc(Cl)ccc2Cl)CC(C)O1 (configuration not stated),5%,?,11µM*,?,-25%
CCOc1cccc2sc(N(CCCN(C)C)C(=O)c3ccc(C(=O)c4ccccc4)cc3)nc12,-15%,-28%,-19%,10µM*,?
Cc1ccc2nc(-c3ccccc3)c(Cc3cccc(Cl)c3)n2c1,14%,2%,8%,.,.
O=C(c1ccc(OC2CCN(Cc3cccc(OCCO)c3)CC2)cc1)N1CCCC1,-1%,.,.,0%,?
COc1ccc(C2Nc3ccccc3C(=O)N2Cc2ccco2)cc1COc1ccccc1F (configuration not stated),-11%,-13%,.,4.1µM*,.
COc1ccc(CN(CCN(C)C)c2ncccn2)cc1,.,?,-13%,?,-12%
NC(=S)N/N=C/c1ccc2ccccc2c1,25%,1µM*,0.35µM*,?,-15%
Cc1ccc(CN2CCN(CC(=O)N/N=C/c3ccccc3F)CC2)cc1,11%,.,.,167%,113%
Cc1cccc(NC(=O)N2CCCC2C(=O)NCc2ccccc2)c1 (configuration not stated),-4%,.,.,9.3µM*,-9%
COc1cc2ncnc(Nc3ccc(F)c(Cl)c3)c2cc1OCCCN1CCOCC1,.,.,.,.,0.54µM*
COc1ccc(CC(=O)N(Cc2ccccc2)c2cccc(C)c2)cc1OC,-4%,-16%,-3%,10µM*,?
O=C(N/N=C/c1cccs1)c1cc(-c2ccncc2)nc2ccccc12,-11%,?,-4%,?,-12%
O=C(O)COCCN1CCN([C@@H](c2ccccc2)c2ccc(Cl)cc2)CC1,.,.,.,4.1µM*,?
Cc1ccc(CNC(=O)CCCCn2c(=O)c3ccccc3n(Cc3c(C)cc(C)cc3C)c2=O)cc1,.,6%,6%,.,.
